# Assay outcomes (PubChem BioAssay)
# BAZ2B block: inhibitors of human BAZ2B bromodomain; Q9UIF8; AlphaScreen BAZ2B-H3K14Ac peptide displacement; Potency, µM (highest dose often 114 µM), for inactives: at the top dose activity change, negative = inhibition, hits mostly inhibitors; hit rate 4.4% among 360,000; further: on the % scale 0 is the no-effect control and ±100 the full control effect; nearly all actives have a fitted effect of over 60% in size
# Target sequence (Q9UIF8 whole entry, looked up): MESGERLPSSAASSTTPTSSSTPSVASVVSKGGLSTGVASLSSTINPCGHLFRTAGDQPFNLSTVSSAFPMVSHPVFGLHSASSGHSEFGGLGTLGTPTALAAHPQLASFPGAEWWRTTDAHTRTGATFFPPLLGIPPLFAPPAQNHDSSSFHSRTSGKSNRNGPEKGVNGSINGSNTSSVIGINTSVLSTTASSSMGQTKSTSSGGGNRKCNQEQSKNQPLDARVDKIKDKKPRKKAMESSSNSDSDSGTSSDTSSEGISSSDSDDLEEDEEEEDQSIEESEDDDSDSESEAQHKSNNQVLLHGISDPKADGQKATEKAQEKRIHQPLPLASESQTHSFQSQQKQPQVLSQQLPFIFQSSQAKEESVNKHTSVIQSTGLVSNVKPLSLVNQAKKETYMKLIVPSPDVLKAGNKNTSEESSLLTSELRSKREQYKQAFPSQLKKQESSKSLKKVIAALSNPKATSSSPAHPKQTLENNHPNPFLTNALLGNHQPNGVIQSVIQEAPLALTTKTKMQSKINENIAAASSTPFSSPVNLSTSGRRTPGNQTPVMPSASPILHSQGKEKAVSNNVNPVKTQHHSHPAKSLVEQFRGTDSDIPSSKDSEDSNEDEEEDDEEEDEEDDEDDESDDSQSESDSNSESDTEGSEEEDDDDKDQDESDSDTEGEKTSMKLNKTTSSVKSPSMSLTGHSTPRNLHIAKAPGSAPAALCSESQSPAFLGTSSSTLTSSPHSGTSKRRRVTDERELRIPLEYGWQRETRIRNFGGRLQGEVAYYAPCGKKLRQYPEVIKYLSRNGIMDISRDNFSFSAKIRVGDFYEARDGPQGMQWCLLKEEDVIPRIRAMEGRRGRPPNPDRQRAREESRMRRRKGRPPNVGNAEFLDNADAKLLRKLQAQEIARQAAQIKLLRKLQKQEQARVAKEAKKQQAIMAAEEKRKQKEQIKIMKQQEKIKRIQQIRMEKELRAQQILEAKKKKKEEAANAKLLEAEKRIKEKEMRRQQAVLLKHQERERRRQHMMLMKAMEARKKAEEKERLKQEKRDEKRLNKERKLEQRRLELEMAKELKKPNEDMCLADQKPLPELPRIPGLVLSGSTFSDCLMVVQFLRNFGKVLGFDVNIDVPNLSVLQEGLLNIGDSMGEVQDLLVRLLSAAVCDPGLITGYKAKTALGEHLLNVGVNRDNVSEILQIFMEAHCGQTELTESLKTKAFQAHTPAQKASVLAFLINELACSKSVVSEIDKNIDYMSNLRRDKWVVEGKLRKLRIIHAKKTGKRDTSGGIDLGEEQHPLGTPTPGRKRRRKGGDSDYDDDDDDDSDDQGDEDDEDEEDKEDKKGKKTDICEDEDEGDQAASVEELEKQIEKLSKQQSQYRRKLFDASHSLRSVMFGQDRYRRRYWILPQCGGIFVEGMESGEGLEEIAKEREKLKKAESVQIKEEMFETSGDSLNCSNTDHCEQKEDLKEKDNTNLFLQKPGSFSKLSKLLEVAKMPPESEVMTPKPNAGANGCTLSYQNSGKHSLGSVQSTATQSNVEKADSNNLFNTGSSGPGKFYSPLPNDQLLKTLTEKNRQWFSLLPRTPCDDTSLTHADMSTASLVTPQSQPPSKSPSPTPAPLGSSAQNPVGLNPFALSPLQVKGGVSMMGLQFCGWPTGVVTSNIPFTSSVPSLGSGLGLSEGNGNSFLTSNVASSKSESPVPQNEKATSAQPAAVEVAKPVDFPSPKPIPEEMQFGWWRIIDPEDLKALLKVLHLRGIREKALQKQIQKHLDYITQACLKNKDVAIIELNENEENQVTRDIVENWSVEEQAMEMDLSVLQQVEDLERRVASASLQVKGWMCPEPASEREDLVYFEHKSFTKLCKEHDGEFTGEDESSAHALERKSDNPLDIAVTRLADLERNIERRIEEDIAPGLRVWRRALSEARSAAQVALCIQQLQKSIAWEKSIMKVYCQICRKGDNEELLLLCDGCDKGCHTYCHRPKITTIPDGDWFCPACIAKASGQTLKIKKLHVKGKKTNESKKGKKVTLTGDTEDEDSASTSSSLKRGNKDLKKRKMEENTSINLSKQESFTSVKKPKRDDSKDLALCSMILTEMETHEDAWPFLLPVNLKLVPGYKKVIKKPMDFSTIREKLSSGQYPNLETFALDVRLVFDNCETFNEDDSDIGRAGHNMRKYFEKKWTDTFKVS
#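 Complex of BAZ2B and biotin-H3K14Ac (50 nM apiece) forms over 30 min at RT, then faces library compounds up to 110 uM for another 30 min; AlphaScreen beads added, 20 min dark incubation, luminescence read.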
# G9a inh: inhibitors of human histone lysine methyltransferase G9a; G9a H3K9 monomethylation, AlphaScreen, 2 h; hit rate 8.8% among 350,000; Q96KQ7; Potency, µM (top dose mostly 102 µM), without a hit: at the top dose activity, negative = inhibition, hits mostly inhibitors; AID 504332; further: on the % scale 0 is the no-effect control and ±100 the full control effect; nearly all actives have a fitted effect of over 75% in size
#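 Quantitative HTS format: methyltransferase activity on a biotin-tagged H3K9 peptide is measured by AlphaScreen, using a rabbit anti-monomethyl-H3K9 antibody with streptavidin donor and anti-IgG acceptor beads. Final levels are 20 nM enzyme, 500 nM peptide, 20 uM SAM; 2 h RT.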
# JMJD2A Tudor: JMJD2A Tudor domain (human) inhibition; AlphaScreen JMJD2A-Tudor / H3K4me3 peptide binding; Potency, µM (titrated, usually from 114 µM), for inactives: at the top dose activity change, negative = inhibition, usual class: inhibitors; hit rate 4.4% among 390,000; AID 504339; further: on the % scale 0 is the no-effect control and ±100 the full control effect; nearly all actives have a fitted effect of over 50% in size
# GLS inhibitor: glutaminase GLS (human) inhibition; O94925; GLS enzymatic activity, qHTS titration; Potency, µM (series often up to 45.5 µM), for inactives: at the highest dose activity change, negative = inhibition, hits mostly inhibitors; hit rate 0.21% among 410,000; AID 624170; further: on the % scale 0 is the no-effect control and ±100 the full control effect
#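 Coupled fluorescence readout: glutamate oxidase/HRP/Amplex Red detect glutamate formed by hKGA from L-glutamine (1 mM solution added). Buffer 45 mM KH2PO4 pH 8.2, 0.02% Tween-20; reads at t0 and 30 min RT.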
# HP1b binding inh: inhibitors of HP1-beta chromodomain binding to methylated histone tails; P83916; hit rate 0.56% among 390,000; Potency, µM (doses to about 114 µM), inactives show at the highest dose activity change, negative = inhibition, usual class: inhibitors; AlphaScreen HP1-beta / biotin-H3K9me3 peptide binding; further: nearly all actives have a fitted effect of over 70% in size
#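 AlphaScreen: HP1-beta (50 nM) preformed 30 min with biotin-H3(1-18)K9me3 peptide (50 nM) in PBS pH 7.4, 0.01% Tween-20. Compound added for 30 min at RT, then streptavidin donor/nickel chelate acceptor beads (10 ug/mL) for 30 min.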
# The depositor's hits bear a star; ? = inconclusive; . = no result given; [ ] = remark or other dose. A selection: hits, their analogues and other compounds. The true share with any hit is near 10%. The call rests on the fitted dose curve; in most records, active means well fitted curve in the direction sought with a large enough effect; inconclusive means small, poorly fitted or top-dose-only effect, or another doubt; inactive means no such curve, though single readings can be large; an effect the other way counts as inactive or inconclusive. Potency means the concentration at half of the fitted maximal effect.
SMILES,BAZ2B block,G9a inh,JMJD2A Tudor,GLS inhibitor,HP1b binding inh
CCOc1ccc(C(=O)NC(=S)Nc2ccccc2N2CCC(C)CC2)cc1[N+](=O)[O-],?,-4%[59 µM],-27%,-3%,-1%
COc1ccc([N+](=O)[O-])cc1NC(=O)/C=C/C(=O)O,-1%,3%,-9%,8%,17%
CC(C)(C)C(=O)OCc1cn(-c2ccc(Cl)cc2)nn1,1%,?,5%,3%,44%
CCCc1ccc(C(=O)NNc2ccccc2F)cc1,-14%,56µM*,-10%,-1%,63%
CCOC(=O)c1ccc(N=c2sc(C(=O)OC)cc(=O)n2CCCN2CCOCC2)cc1,50µM*,50µM*,?,5%,-8%
CCOC(=O)c1ccc(N2CCN(c3cc(C)ccc3C)CC2)c(NC(=O)Nc2ccc(CC)cc2)c1,2%,5%[59 µM],-9%,8%,44%
Fc1ccccc1-n1cn[nH]c1=S,-10%,10µM*,28µM*,5%,30%
Cc1cc(C)nc(NNS(=O)(=O)c2ccc(F)c(Cl)c2)n1,79µM*,?,-31%,14%,15%
Cc1ccc(N(CC(=O)NC2CCCCC2)C(=O)c2ccc(C)s2)cc1,13%,10%[59 µM],-17%,0%,6%
Cc1cc([N+](=O)[O-])nn1CC(=O)N/N=C/c1ccccc1O,-30%,51%,-32%,20%,26%
O=C(Nc1ccc(-c2nnn(CC(=O)N3CCN(C(=O)c4ccco4)CC3)n2)cc1)c1ccccc1F,-14%,56µM*,.,.,.
Cc1ccc(Cn2c(SCc3ccc(C(=O)N4CCCCCC4)cc3)nc3ccncc32)cc1,-18%,-1%[59 µM],-23%,-7%,31%
C=CCn1c(SCC)nc(O)cc1=O,-2%,38%[12.7 µM],-17%,-2%,26%
Cc1ccc(NC(=O)Cn2nnc(C(=O)NCc3cccs3)c2N)c(C)c1,?,19%,-26%,2%,43%
N#C/C(=C\c1ccccc1)C(=O)Nc1cc(S(=O)(=O)N2CCOCC2)ccc1N1CCCC1,-9%,45µM*,-34%,-12%,-7%
CNc1ccccc1C(C)(C)c1cc(-c2cccc([N+](=O)[O-])c2)no1,?,32µM*,?,-5%,-22%
Cc1ccc([N+](=O)[O-])cc1N=Nc1c(-c2ccc([N+](=O)[O-])cc2)[nH]n(C(N)=S)c1=O,32µM*,?,?,16%,-4%
COc1ccc(-c2nnc(SCC(=O)NC3CCCC3)n2C)cc1,-2%,?,9%,-9%,32%
COc1ccc(C(C)C)cc1S(=O)(=O)NCCc1c(C)[nH]c2ccc(C)cc12,?,?,50µM*,0%,10%
COc1ccc(C2=CSC(/N=C/c3ccc(F)cc3)=NN2)cc1,1%[57.1 µM],25µM*,?,?,?
N#C/C(=C\c1ccc(N2CCCCC2)o1)C(N)=O,28µM*,28µM*,-15%,10%,8%
O=C(CCCCCNC(=S)Nc1ccc(Cl)cc1)C[N+](=O)[O-],-16%,?,-15%,6%,?
Cc1cccc(CSc2ccc(-c3ccco3)nn2)c1,-38%,-20%[59 µM],8%,-1%,26%
Cc1ccc(C)c2[nH]c(=O)c(CN(Cc3cccs3)C(=S)NCc3ccco3)cc12,-1%,0%[59 µM],-23%,-3%,0%
CC(C)CCNC(=O)/C=C/c1ccc(Br)cc1,3%,9%[59 µM],0%,-10%,41%
SMILES,BAZ2B block,G9a inh,JMJD2A Tudor,GLS inhibitor,HP1b binding inh
Cc1c(C(=O)O)cccc1-n1c(C)cc(/C=C(/C#N)C(=O)NCc2ccccc2)c1C,56µM*,50µM*,-16%,0%,17%
O=C(c1ccco1)N(CCC(c1ccccc1)c1ccco1)Cc1ccccc1 (stereo not given),50µM*,?,56µM*,-6%,-1%
O=C(NCCc1cscn1)C1CCC(=O)N(Cc2ccc(Cl)cc2)C1 (stereo not given),-19%,71µM*,-16%,3%,14%
Cc1ccc(CN2CCc3[nH]c(=S)[nH]c(=O)c3C2)cc1,-13%,?,-12%,-8%,19%[57 µM]
CC(C)(C)c1ccc(NC(=O)N2CCCN(c3ccc([N+](=O)[O-])cn3)CC2)cc1,-24%,?,-34%,0%,-12%
O=C1c2ccccc2NC2(CCCCC2)N1c1ccc(O)cc1,-6%,2%[59 µM],-3%,18%,33%
